Experimental data published in PubChem BioAssay (Tox21).
Inconclusive results are not listed. The source made the active and inactive calls. Unless noted, calls come from the whole dose curve; as a rule, active = well fitted curve in the direction sought with a large enough effect in the repeat runs; inconclusive = weak or mixed curves; inactive = no such curve, though single readings can be large; an effect the other way counts as inactive or inconclusive. Non-standard residues stand in square brackets, D forms with d. Residues, ends and D or L forms follow the SMILES beside them. *: point of attachment. Sta = CC(C)C[C@H](N)[C@@H](O)CC(=O)O; Isovaleryl = CC(C)CC(=O)*

What was measured:
[1] = A CellTox Green Cytotoxicity Assay to monitor cytotoxicity in HEK293 cells - 16 hour (AID 1224888); note: nearly all actives have a fitted effect of over 35% in size
Procedure, shortened: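 Fluorescence intensity, read at 0, 8, 16, 24, 32 and 40 h of compound treatment, reflected dye binding to DNA of dead HEK293 cells; compounds (23 nL, DMSO) were added 5 h after plating cells with reagent.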

[2] = A CellTox Green Cytotoxicity Assay to monitor cytotoxicity in HepG2 cells - 8 hour (AID 1224890); note: nearly all actives have a fitted effect of over 45% in size
Procedure, shortened: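 Using 1536-well format, dye-containing HepG2 suspension was seeded, allowed 5 h at 37 C/5% CO2, dosed by pintool with compounds, positive and negative controls, and imaged for fluorescence across 40 h.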

[3] = qHTS assay to identify small molecule antagonists of the estrogen receptor alpha (ER-alpha) signaling pathway using the BG1 cell line in the presence of 0.1 nM 17-beta-estradiol - cell viability counter screen (AID 1259241); note: nearly all actives have a fitted effect of over 40% in size
Procedure, shortened: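 In this screen, hormone-deprived VM7Luc4E2 cells were seeded at 4,000 per well, dosed with compound and 0.1 nM estradiol final, and incubated 22 hr at 37C and 5% CO2; fluorogenic live-cell protease signal reported viability.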

[4] = qHTS assay to identify small molecule antagonists of the androgen receptor (AR) signaling pathway using the MDA cell line in the presence of 0.5 nM R1881 - cell viability counter screen (AID 1259242); note: nearly all actives have a fitted effect of over 45% in size
Procedure, shortened: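 Viability of MDA-kb2 cells was multiplexed with the luciferase AR readout; after 16 hr with compounds and R1881 at 0.5 nM final, CellTiter-Fluor fluorescence was recorded.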

[5] = biological target: Androgen receptor (Homo sapiens) (UniProt P10275); assay: qHTS assay to identify small molecule antagonists of the androgen receptor (AR) signaling pathway using the MDA cell line in the presence of 0.5 nM R1881 (AID 1259243); note: nearly all actives have a fitted effect of over 50% in size
Sequence of Androgen receptor (Homo sapiens) (P10275 whole entry, looked up): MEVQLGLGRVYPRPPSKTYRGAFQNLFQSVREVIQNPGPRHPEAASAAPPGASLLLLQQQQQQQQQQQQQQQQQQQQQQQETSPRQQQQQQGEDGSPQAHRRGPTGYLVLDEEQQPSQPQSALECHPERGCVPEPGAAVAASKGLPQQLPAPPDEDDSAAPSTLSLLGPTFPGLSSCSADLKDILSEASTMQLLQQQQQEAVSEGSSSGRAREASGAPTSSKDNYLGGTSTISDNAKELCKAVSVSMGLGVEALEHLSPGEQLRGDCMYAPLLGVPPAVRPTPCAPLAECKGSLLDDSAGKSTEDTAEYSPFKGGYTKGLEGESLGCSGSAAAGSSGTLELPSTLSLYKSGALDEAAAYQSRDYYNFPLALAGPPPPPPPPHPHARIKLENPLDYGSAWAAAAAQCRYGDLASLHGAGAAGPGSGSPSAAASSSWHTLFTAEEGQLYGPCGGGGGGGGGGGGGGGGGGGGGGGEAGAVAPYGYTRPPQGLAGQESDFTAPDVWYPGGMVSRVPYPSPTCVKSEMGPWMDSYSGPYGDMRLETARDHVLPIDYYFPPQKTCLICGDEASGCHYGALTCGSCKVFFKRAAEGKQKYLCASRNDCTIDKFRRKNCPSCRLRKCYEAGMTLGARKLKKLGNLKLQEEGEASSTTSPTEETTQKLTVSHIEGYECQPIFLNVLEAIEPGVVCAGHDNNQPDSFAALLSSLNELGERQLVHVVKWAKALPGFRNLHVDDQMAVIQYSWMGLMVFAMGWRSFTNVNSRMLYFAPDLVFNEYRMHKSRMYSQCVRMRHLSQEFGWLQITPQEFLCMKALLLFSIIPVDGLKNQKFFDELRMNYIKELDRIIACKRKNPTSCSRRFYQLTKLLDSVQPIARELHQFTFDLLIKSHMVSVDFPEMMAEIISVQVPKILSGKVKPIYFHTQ
Procedure, shortened: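 Reporter cells cultured without CO2 receive test chemicals, then 0.5 nM R1881 final; after 16 hr at 37C, ONE-Glo is added and light output recorded.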

[6] = biological target: Estrogen receptor (Homo sapiens) (UniProt P03372); assay: qHTS assay to identify small molecule antagonists of the estrogen receptor alpha (ER-alpha) signaling pathway using the BG1 cell line in the presence of 0.1 nM 17-beta-estradiol (AID 1259244); note: nearly all actives have a fitted effect of over 50% in size
Sequence of Estrogen receptor (Homo sapiens) (P03372 whole entry, looked up): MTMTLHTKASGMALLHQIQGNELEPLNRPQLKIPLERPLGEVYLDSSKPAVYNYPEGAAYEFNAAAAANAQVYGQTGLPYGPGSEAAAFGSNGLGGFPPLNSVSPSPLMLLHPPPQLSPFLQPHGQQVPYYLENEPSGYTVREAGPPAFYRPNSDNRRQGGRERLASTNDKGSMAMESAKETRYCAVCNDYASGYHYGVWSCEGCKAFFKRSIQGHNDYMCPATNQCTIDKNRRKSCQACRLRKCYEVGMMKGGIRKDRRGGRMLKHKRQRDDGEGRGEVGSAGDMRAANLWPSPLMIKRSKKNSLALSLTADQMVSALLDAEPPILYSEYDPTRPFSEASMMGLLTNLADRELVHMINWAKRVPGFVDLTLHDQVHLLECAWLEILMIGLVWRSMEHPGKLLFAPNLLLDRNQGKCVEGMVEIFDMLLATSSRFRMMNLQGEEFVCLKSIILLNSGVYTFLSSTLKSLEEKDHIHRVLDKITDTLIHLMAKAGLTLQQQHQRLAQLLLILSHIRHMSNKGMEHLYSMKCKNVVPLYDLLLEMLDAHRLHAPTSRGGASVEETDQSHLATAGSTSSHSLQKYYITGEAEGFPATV
Procedure, shortened: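 Estradiol at 0.1 nM (final) stimulates the endogenous ER-alpha of VM7Luc4E2 cells carrying an ERE-driven luciferase; compounds are co-incubated 22 h at 37C and luciferase output quantified by luminescence.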

[7] = qHTS assay to identify small molecule phospholipidosis (PLD) inducers (AID 1259344; active = well fitted curve in the direction sought with a large enough effect; an effect the other way counts as inactive or inconclusive)
Procedure, shortened: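 HepG2 cells grown on collagen I take up LipidTOX Red while exposed to compound for 24 h; after fixation they are imaged at 20x and pit metrics are extracted.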

[8] = qHTS assay to identify small molecule HDAC inhibitors - cell viability counter screen (AID 1259365); note: series mostly up to about 92 µM; nearly all actives have a fitted effect of over 50% in size
Procedure, shortened: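 Measured quantity is CellTiter-Glo luminescence from wild-type HCT-116 cells after compound incubation of 2hr at 37C, 5% CO2; reagent developed 30min at room temperature.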

[9] = qHTS assay to identify small molecule agonists of the sonic hedgehog signaling (Shh) pathway - cell viability counter screen (AID 1259366); note: nearly all actives have a fitted effect of over 50% in size
Procedure, shortened: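 In quantitative high-throughput format, 3T3 Gli1-Luc cells were exposed to compounds for 24hr and multiplexed for viability using CellTiter-Fluor, incubated 1hr at 37C before the fluorescence read.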

[10] = qHTS assay to identify small molecule antagonists of the sonic hedgehog signaling (Shh) pathway - cell viability counter screen (AID 1259367); note: nearly all actives have a fitted effect of over 55% in size
Procedure, shortened: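 After a 4 hr settling period, 3T3 Gli1-Luc cells were treated with DMSO-dissolved chemicals and conditioned medium, kept 24 hr at 37C in 5% CO2, and assayed for viability by CellTiter-Fluor fluorescence following 1 hr reagent incubation.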

[11] = qHTS assay to identify small molecule antagonists of the sonic hedgehog signaling (Shh) pathway (AID 1259369; calls by dose curve; note: nearly all actives have a fitted effect of over 45% in size)
Procedure, shortened: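 For antagonist detection, the reporter line received test compounds together with conditioned medium, incubated 24hr at 37 C, 5% CO2, then luminescence was recorded following 30min room-temperature luciferase reagent incubation.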

[12] = biological target: Estrogen receptor beta (Homo sapiens) (UniProt Q92731); assay: qHTS assay to identify small molecule agonists of the estrogen receptor beta (ER-beta) signaling pathway (AID 1259377; active = well fitted activation curve with a large enough effect in the signal ratio in the repeat runs, not every such curve was filed as active; the % refers to the signal ratio)
Sequence of Estrogen receptor beta (Homo sapiens) (Q92731 whole entry, looked up): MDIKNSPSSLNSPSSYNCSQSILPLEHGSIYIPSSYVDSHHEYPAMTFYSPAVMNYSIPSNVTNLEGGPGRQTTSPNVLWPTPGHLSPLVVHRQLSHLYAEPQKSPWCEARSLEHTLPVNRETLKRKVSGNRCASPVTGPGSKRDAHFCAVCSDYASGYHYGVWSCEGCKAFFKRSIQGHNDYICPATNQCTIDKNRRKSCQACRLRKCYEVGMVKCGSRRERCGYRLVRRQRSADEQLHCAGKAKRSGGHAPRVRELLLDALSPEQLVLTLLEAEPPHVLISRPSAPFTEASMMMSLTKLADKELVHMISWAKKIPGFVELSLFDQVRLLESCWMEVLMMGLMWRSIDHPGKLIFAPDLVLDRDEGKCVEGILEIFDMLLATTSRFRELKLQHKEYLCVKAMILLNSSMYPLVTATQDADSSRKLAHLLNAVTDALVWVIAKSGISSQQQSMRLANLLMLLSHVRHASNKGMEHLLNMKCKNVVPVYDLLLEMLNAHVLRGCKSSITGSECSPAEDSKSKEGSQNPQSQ
Procedure, shortened: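 Reporter cells (HEK293T, ER-beta-UAS-bla) receive compounds or DMSO after a 6 hr pre-incubation. They then incubate 16 hr at 37C/5% CO2, and fluorescence from LiveBLAzer B/G substrate is measured after 2 hours at room temperature.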

[13] = biological target: Estrogen receptor beta (Homo sapiens) (UniProt Q92731); assay: qHTS assay to identify small molecule antagonists of the estrogen receptor beta (ER-beta) signaling pathway (AID 1259378; active = well fitted inhibition curve with a large enough effect in the signal ratio in the repeat runs, not every such curve was filed as active; the % refers to the signal ratio)
Procedure, shortened: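 ER-beta-UAS-bla HEK293T (GripTite) cells in 2% charcoal-stripped FBS medium were preincubated 6 hr at 37C, dosed with compound, then stimulated with 1 nM E2 (final) for 16 hr; beta-lactamase reporter read by B/G FRET fluorescence after 2 hr substrate loading.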

[14] = qHTS assay to identify small molecule agonists of the androgen receptor (AR) signaling pathway in the presence of an antagonist - cell viability counter screen (AID 1259379);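 note: MDA-kb2 human breast cancer cells carrying an MMTV luciferase reporter; series mostly up to about 92 µM; nearly all actives have a fitted effect of over 25% in size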
Procedure, shortened: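 Seed MDA-kb2 at 3,000 cells/well; incubate 5 hr, 37C, 0% CO2. Add nilutamide to 3.0uM final, then pin compounds at 15 concentrations. Incubate 16 hr. Add CellTiter-Fluor at 15 hr, read fluorescence after 1 hr.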

[15] = qHTS assay to identify small molecule agonists of the estrogen receptor beta (ER-beta) signaling pathway - cell viability counter screen (AID 1259380); note: nearly all actives have a fitted effect of over 30% in size
Procedure, shortened: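 CellTiter-Glo read, 30 min RT, same wells as bla assay; cells ER-beta-UAS-bla HEK293T; 16 hr compound, 37C; medium 2% charcoal-stripped FBS.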

[16] = biological target: Androgen receptor (Homo sapiens) (UniProt P10275); assay: qHTS assay to identify small molecule agonists of the androgen receptor (AR) signaling pathway in the presence of an antagonist (AID 1259381; calls by dose curve; note: nearly all actives have a fitted effect of over 15% in size)
Procedure, shortened: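 Test compounds at 15 concentrations were incubated for 16hr with MDA-kb2 reporter cells in presence of 3.0uM nilutamide (final). Signal: ONE-Glo luciferase luminescence.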

[17] = qHTS assay to identify small molecule antagonists of the estrogen receptor beta (ER-beta) signaling pathway - cell viability counter screen (AID 1259382); note: series mostly up to about 92 µM; nearly all actives have a fitted effect of over 55% in size
Procedure, shortened: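 In this multiplexed counter screen, cells were seeded at 2,000 per well in medium with 2% charcoal-stripped FBS and incubated 6 hr before compound and 1nM final E2 were added. Sixteen hours later, ATP-based luminescence reported viability.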

[18] = qHTS RealTime-Glo MT Cell Viability Assay in HepG2 cells - 0 hour (AID 1224889); note: nearly all actives have a fitted effect of over 50% in size
Procedure, shortened: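 HepG2 cells were seeded at 600 cells/well together with NanoLuc luciferase and a cell-permeant prosubstrate, preincubated 5 h at 37 C/5% CO2, then pin-dosed with compounds in DMSO. Nonlytic luminescence from viable cells was read at each time point.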

[19] = qHTS assay to identify small molecule HDAC inhibitors (AID 1259364);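 note: wild-type HCT-116 cells with endogenous class I/II HDAC activity; top concentration of the series differs between compounds; nearly all actives have a fitted effect of over 45% in size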
Procedure, shortened: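 Read-out: luminescence of HDAC-Glo I/II reagent, 30 min RT, reflecting class I/II deacetylase activity in whole HCT-116 cells pre-exposed 2 h to DMSO-dissolved compounds.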

[20] = qHTS assay to identify small molecule agonists of the sonic hedgehog signaling (Shh) pathway (AID 1259368; calls by dose curve;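 note: NIH/3T3-derived 3T3Gli1-Luc cells carrying a stable Gli1-driven firefly luciferase reporter; series mostly up to about 92 µM; nearly all actives have a fitted effect of over 15% in size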)
Procedure, shortened: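 A Gli1 transcriptional response element controlled firefly luciferase in 3T3Gli1-Luc cells. Compounds and a positive control were added 4 hr after plating, and cells were incubated a further 24 hr at 37 C before luminescence detection.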
% is set by controls: 0 for no effect and ±100 for the full control effect.

C/C(=N\O)c1ccc(OCC(=O)N2CCCCC2)cc1
inactive: Potency [1] | Potency [2] | outcome [3] | outcome [4] | Potency [5] | outcome [6] | Potency [7] | outcome [8] | outcome [9] | outcome [10] | Potency [11] | Potency [12] | outcome [13] | outcome [14] | Potency [15] | outcome [16] | outcome [17]

CC(C)CC(=O)N[C@H](C(=O)N[C@H](C(=O)N[C@@H](CC(C)C)[C@@H](O)CC(=O)N[C@@H](C)C(=O)N[C@@H](CC(C)C)[C@@H](O)CC(=O)O)C(C)C)C(C)C (Isovaleryl-VV[Sta]A[Sta]-OH)
inactive: Potency [1] | Potency [18] | outcome [3] | outcome [4] | Potency [7] | Potency [19] | outcome [8] | outcome [9] | outcome [10] | outcome [20] | Potency [11] | outcome [14] | Potency [15]

COc1ccccc1N1CCN(CC(O)COc2cc(OC)c(OC)c(OC)c2)CC1 (stereo unspecified)
inactive: Potency [1] | Potency [18] | outcome [3] | outcome [4] | outcome [6] | Potency [19] | outcome [8] | outcome [9] | outcome [10] | Potency [11] | Potency [12] | outcome [13] | outcome [14] | Potency [15] | outcome [17]

CCc1ccc(CC)cc1
inactive: Potency [1] | Potency [2] | outcome [3] | outcome [4] | outcome [6] | Potency [19] | outcome [8] | outcome [9] | outcome [10] | outcome [20] | Potency [11] | Potency [12] | outcome [13] | outcome [14] | Potency [15] | outcome [17]

O=C1Nc2ccccc2C1=O
inactive: Potency [1] | Potency [2] | outcome [3] | outcome [4] | Potency [19] | outcome [8] | outcome [9] | outcome [10] | outcome [20] | Potency [12] | outcome [13] | outcome [14] | outcome [17]

CCOCCOCCOC(C)=O
inactive: Potency [1] | outcome [3] | outcome [4] | Potency [19] | outcome [8] | outcome [9] | outcome [10] | outcome [20] | Potency [11] | Potency [12] | outcome [14] | Potency [15] | outcome [17]

N=C(N)N1CCc2ccccc2C1
inactive: activity change [1] -13.7% [at 6.97 µM, active compounds read high] | cytotoxicity increase [2] -13.8% [at 6.97 µM] | activity change, negative = cytotoxicity [3] 9.23% [at 8.39 µM] | viability change, negative = cytotoxic [4] -5.28% [at 8.39 µM] | Potency [7] | activity change, negative = inhibition [19] 3.09% [at 8.39 µM] | activity change, negative = cytotoxicity [8] -4.02% [at 8.39 µM] | viability change, negative = cytotoxic [9] 2.39% [at 8.39 µM] | viability change, negative = cytotoxic [10] 3.14% [at 8.39 µM] | activity change, negative = inhibition [11] 18.9% [at 8.39 µM] | activity change, negative = cytotoxicity [14] 0.84% [at 8.39 µM] | activity change, negative = cytotoxicity [15] 1.92% [at 8.39 µM]

CC(CC(=O)Cl)CC(C)(C)C (stereo unspecified)
inactive: Potency [1] | Potency [2] | outcome [3] | outcome [4] | outcome [6] | Potency [19] | outcome [8] | outcome [9] | outcome [10] | outcome [20] | Potency [11] | Potency [12] | outcome [13] | outcome [14] | Potency [15] | outcome [17]

CC/C=C\CCCCCCCCCCOC(C)=O
inactive: Potency [1] | outcome [3] | outcome [4] | outcome [6] | Potency [19] | outcome [8] | outcome [9] | outcome [10] | outcome [20] | Potency [11] | Potency [12] | outcome [13] | outcome [14] | Potency [15]

COC(=O)C(c1ccccc1Cl)N1CCc2sccc2C1 (stereo unspecified)
inactive: Potency [1] | outcome [3] | outcome [4] | Potency [7] | Potency [19] | outcome [8] | outcome [9] | outcome [10] | Potency [11] | outcome [14] | Potency [15] | outcome [17]
